Records with an inconclusive call do not appear. A call without a number means that no potency is given here. Calls of active or inactive are those of the source. Unless noted, calls follow the shape of the dose curve; as a rule, active = well fitted curve in the direction sought with a large enough effect; inconclusive = small, poorly fitted or top-dose-only effect, or another doubt; inactive = no such curve, though single readings can be large; an effect the other way counts as inactive or inconclusive.
What was measured:
[1] = qHTS assay for measurement of the activity of small molecule inhibitors on Zika virus induced Caspase-3 activity in human astrocytoma cells (AID 1224859); also: potency is read from the fitted curve at half-maximal effect
In short: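 A cell-based luminescent caspase-3/7 assay used SNB-19 cells infected with ZIKV (2 FFU/cell) for 6 h following 1 h compound pretreatment.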

[2] = qHTS assay to identify small molecule inhibitors of chordoma cells - UCH-1 (AID 1259355); also: nearly all actives have a fitted effect of over 55% in size
In short: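 Seed 800 cells per well; incubate overnight at 37 C, 5% CO2. Add test compounds (15 concentrations), then the auranofin–topoisomerase-agent combination. Incubate 48hr, add CellTiter-Glo, wait 30min, read luminescence.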

[3] = qHTS assay to identify small molecule inhibitors of chordoma cells - UCH-2 (AID 1259356); also: series mostly up to about 46 µM
[4] = P-glycoprotein substrates identified in KB-8-5-11 adenocarcinoma cell line, qHTS therapeutic library screen (AID 1346987); also: series mostly up to about 44 µM; nearly all actives have a fitted effect of over 65% in size
In short: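 P-gp-mediated resistance screen: KB-8-5-11 cells treated 72 h with compounds in dose-response. CellTiter-Glo viability.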

[5] = Natriuretic polypeptide receptor (hNpr1) antagonism - Pilot counterscreen GloSensor control cell line (AID 1347045; calls by dose curve; also: series mostly up to about 38 µM)
In short: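 This counterscreen uses HEK293 cells expressing the GIP/pGS-40F cGMP biosensor. Compound-treated cells are challenged with 50 uM sodium nitroprusside, and the luciferase signal is compared before and after stimulation.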

[6] = biological target: Atrial natriuretic peptide receptor 2 (Homo sapiens) (UniProt P20594); test: Natriuretic polypeptide receptor (hNpr2) antagonism - Pilot subtype selectivity assay (AID 1347050; calls by dose curve)
Atrial natriuretic peptide receptor 2 (Homo sapiens), sequence (P20594 whole entry, looked up): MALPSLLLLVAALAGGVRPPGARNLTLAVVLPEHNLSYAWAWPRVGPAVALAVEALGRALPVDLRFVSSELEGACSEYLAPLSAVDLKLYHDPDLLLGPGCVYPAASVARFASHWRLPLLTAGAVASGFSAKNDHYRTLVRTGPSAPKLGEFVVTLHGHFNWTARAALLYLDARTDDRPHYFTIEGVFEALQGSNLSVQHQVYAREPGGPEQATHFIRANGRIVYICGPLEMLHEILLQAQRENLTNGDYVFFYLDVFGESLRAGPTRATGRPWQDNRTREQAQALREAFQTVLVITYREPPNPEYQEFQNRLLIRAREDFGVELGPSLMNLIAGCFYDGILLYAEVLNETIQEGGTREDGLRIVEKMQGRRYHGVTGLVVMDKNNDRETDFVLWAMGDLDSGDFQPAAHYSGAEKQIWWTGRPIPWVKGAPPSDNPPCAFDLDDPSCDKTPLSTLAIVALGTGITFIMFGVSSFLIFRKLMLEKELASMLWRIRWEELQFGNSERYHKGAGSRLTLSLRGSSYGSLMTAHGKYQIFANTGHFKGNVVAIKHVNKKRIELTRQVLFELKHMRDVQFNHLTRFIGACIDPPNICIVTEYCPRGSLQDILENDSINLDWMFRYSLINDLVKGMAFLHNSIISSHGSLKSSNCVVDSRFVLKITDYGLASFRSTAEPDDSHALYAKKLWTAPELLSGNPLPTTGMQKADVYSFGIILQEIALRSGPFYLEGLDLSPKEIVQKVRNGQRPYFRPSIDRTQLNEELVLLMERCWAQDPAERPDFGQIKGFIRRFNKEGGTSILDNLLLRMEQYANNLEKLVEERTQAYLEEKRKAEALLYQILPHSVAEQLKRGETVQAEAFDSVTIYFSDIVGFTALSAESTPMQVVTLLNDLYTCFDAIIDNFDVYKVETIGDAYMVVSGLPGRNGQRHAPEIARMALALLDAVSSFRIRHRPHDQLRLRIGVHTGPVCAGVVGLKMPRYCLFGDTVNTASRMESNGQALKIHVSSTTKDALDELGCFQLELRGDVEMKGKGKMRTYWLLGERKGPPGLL
In short: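 Pilot selectivity screen against hNpr2: HEK293 cGMP-sensor cells are treated with LOPAC1280 compounds, then with hNppC peptide at 1 nM final. The cGMP-driven luminescence change over 20 min at room temperature is the read-out.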

[7] = NS1 protein of Zika virus - qHTS assay to identify small molecule inhibitors in human HEK 293 cells (AID 1347053); also: series mostly up to about 46 µM; nearly all actives have a fitted effect of over 55% in size
In short: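 HEK 293 cells, seeded 20 h at 37 C, were pretreated with compound 1 h, then infected with ZIKV MR766 (MOI = 0.5) for 24 h. NS1 was read by TR-FRET with two anti-NS1 antibodies, normalized to uninfected and infected wells.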

[8] = biological target: T1, Tyrosine-protein phosphatase non-receptor type substrate 1 (Homo sapiens) + Leukocyte surface antigen CD47 (Homo sapiens) (UniProt P78324+Q08722); test: CD47-SIRPalpha protein protein interaction - LANCE assay qHTS validation (AID 1347057; active = well fitted curve in the direction sought with a large enough effect in the signal ratio, with a control signal flat, not every such curve was filed as active; the % refers to the signal ratio; also: series mostly up to about 38 µM)
T1 sequence (P78324 whole entry, looked up): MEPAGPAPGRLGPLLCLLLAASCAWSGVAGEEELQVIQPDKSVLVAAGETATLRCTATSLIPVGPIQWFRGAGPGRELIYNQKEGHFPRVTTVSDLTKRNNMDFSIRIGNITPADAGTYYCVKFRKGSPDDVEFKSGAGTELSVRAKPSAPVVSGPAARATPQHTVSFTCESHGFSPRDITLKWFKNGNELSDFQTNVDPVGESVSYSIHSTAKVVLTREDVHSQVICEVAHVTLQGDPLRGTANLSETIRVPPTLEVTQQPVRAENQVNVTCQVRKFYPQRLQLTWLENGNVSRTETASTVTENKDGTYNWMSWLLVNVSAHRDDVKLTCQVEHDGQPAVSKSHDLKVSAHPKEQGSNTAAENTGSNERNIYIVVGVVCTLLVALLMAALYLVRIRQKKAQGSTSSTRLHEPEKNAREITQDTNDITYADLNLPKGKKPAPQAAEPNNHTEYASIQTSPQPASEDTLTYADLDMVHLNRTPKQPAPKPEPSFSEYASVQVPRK
T1 sequence (Q08722 whole entry, looked up): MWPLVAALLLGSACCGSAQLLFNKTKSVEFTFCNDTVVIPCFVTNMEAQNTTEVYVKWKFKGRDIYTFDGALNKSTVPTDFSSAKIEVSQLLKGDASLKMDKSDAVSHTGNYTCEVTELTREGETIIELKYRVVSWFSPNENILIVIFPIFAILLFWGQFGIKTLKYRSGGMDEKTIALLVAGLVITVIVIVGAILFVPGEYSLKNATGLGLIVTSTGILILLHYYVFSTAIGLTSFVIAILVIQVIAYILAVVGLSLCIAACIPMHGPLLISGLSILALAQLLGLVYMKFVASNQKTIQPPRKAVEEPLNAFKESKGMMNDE
In short: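 First, His-tagged CD47 and Eu-labelled anti-His antibody met the compound for 30 min; next, site-specifically biotinylated SIRPalpha was added for 30 min; finally streptavidin-APC was added before reading the TR-FRET ratio.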

[9] = biological target: T1, Tyrosine-protein phosphatase non-receptor type substrate 1 (Homo sapiens) + Leukocyte surface antigen CD47 (Homo sapiens); test: CD47-SIRPalpha protein protein interaction - HTRF assay qHTS validation (AID 1347058; active = well fitted curve in the direction sought with a large enough effect in the signal ratio, not every such curve was filed as active; the % refers to the signal ratio;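 also: recombinant soluble extracellular CD47 with His tag and biotinylated SIRPalpha domains; series mostly up to about 38 µM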)
In short: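 TR-FRET read (Ch1/Ch2 ratio) of soluble extracellular CD47 and Avi-biotinylated SIRPalpha domains in PBS pH 7.4 with 0.05% IGEPAL; 7-point compound titration. Sequential 30 min room-temperature steps; non-biotinylated SIRPalpha as control inhibitor.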

[10] = biological target: T1, Tyrosine-protein phosphatase non-receptor type substrate 1 (Homo sapiens) + Leukocyte surface antigen CD47 (Homo sapiens); test: CD47-SIRPalpha protein protein interaction - Alpha assay qHTS validation (AID 1347059);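 also: bead proximity luminescence from CD47 binding SIRPalpha after compound preincubation with SIRPalpha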
In short: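 Binding is measured by AlphaScreen proximity: Ni-NTA acceptor beads capture His-CD47, streptavidin donor beads capture biotin-SIRPalpha. Each of three additions (SIRPalpha with compound, CD47, beads) incubates 30 min at room temperature protected from light.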

[11] = biological target: Parathyroid hormone/parathyroid hormone-related peptide receptor (Homo sapiens) (UniProt Q03431); test: qHTS for PTHR1 Agonists: Optimization Screen against the NCGC LOPAC library (AID 1347079);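 also: GloSensor cAMP luminescence in HEK-293 GP2 cells expressing human PTHR1 with IBMX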
Parathyroid hormone/parathyroid hormone-related peptide receptor (Homo sapiens), sequence (Q03431 whole entry, looked up): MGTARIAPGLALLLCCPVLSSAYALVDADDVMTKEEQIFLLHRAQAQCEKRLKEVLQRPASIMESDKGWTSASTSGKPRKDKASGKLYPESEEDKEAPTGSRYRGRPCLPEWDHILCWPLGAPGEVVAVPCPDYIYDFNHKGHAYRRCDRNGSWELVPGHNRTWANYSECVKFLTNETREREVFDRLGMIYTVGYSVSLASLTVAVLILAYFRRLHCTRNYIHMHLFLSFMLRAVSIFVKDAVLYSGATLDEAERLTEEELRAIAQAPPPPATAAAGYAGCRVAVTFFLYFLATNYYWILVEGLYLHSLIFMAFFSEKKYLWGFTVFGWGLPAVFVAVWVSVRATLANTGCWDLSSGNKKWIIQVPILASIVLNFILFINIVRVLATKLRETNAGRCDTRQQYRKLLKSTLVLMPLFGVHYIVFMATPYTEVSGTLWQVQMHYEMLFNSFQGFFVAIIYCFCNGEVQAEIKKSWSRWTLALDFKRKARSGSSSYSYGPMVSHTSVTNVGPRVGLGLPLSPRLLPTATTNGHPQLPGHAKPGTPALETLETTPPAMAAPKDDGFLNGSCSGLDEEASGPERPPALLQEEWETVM
In short: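 Compounds were tested across a qHTS titration. PTHR1-expressing GP2 cells report cAMP rises via GloSensor luminescence after 1 hr compound exposure at 37C with IBMX present.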

[12] = qHTS of pediatric cancer cell lines to identify multiple opportunities for drug repurposing: Primary screen for TC32 cells (AID 1347089); also: nearly all actives have a fitted effect of over 60% in size
In short: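 In the primary qHTS, MIPE compounds were tested at 11 concentrations (0.78 nM to 46 µM) and NPC compounds at 8 (0.59 nM to 46 µM) on TC32 cells for 48 h. CellTiter-Glo luminescence gave viability.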

[13] = qHTS of pediatric cancer cell lines to identify multiple opportunities for drug repurposing: Primary screen for DAOY cells (AID 1347090); also: series mostly up to about 46 µM; nearly all actives have a fitted effect of over 55% in size
In short: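 Cell viability, CellTiter-Glo luminescence; 500-1,000 cells/well, 8- or 11-point titration, 48 h compound exposure at 37 degrees C, 5% CO2. Controls: DMSO neutral, bortezomib 2.3 µM final as positive.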

[14] = qHTS assay for measurement of the activity of small molecule inhibitors on Zika virus induced Caspase-3 activity in human iPSC derived neural progenitor cells (hNPCs) (AID 1224857); also: nearly all actives have a fitted effect of over 65% in size; also: potency is read from the fitted curve at half-maximal effect
In short: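 In medium with heparin 2 ug/ml and cyclopamine 2 uM, hNPCs (350 cells/well) received compound for one hour and then Zika virus at 2 FFU/cell; caspase activity was measured by Caspase-Glo 3/7 luminescence 6 h post-infection.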

[15] = biological target: Atrial natriuretic peptide receptor 1 (Homo sapiens) (UniProt P16066); test: Natriuretic polypeptide receptor (hNpr1) antagonism - Pilot screen (AID 1347049; calls by dose curve;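 also: agonist-evoked cGMP luminescence read 20 min after hNppA addition; series mostly up to about 58 µM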)
Atrial natriuretic peptide receptor 1 (Homo sapiens), sequence (P16066 whole entry, looked up): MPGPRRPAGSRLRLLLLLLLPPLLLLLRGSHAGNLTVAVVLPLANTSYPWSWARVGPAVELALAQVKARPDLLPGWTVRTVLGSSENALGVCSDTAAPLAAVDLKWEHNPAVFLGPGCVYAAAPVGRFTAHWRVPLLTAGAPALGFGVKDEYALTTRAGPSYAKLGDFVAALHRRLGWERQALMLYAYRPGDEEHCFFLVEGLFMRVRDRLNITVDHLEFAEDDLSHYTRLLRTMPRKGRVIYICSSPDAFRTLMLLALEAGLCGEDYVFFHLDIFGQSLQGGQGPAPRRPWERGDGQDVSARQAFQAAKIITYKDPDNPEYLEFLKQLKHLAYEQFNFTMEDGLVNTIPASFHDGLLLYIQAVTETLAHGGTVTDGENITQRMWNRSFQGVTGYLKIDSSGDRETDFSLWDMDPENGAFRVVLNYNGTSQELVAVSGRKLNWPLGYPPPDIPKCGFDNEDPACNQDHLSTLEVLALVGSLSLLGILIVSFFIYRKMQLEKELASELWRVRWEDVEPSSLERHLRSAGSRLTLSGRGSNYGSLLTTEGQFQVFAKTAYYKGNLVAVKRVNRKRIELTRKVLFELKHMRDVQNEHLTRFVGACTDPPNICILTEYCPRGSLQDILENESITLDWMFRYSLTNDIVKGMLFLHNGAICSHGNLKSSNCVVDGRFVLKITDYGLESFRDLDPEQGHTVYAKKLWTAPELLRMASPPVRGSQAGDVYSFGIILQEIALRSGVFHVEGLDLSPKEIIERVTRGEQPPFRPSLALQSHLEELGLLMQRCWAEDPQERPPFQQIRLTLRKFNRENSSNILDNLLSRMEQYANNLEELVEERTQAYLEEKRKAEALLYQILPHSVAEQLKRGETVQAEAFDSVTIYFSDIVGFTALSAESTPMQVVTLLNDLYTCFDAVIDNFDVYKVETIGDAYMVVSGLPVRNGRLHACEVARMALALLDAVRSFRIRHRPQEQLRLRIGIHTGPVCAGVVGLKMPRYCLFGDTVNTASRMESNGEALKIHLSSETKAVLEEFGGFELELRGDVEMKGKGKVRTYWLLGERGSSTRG
In short: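 Readout is cGMP-driven firefly luciferase luminescence in HEK293 cells carrying hNpr1 and a PDE5-domain GloSensor, read before and 20 min after 0.1 nM hNppA stimulation. Cells had 2% substrate reagent for 2 h and test compound for 30 min.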

Question: For CC(N)C(=O)OC(C)(C)Cc1ccc(Cl)cc1 (stereo not drawn), which Potency [1] is on record?
Answer: The Potency was “inactive”.

Question: And the Potency [2]?
Answer: The Potency was “inactive”.

Question: And the Potency [3]?
Answer: The Potency was “inactive”.

Question: What about the Potency [4] of the same compound?
Answer: The Potency was “inactive”.

Question: And the Potency [5]?
Answer: The Potency was “inactive”.

Question: What about the Potency [6] of the same compound?
Answer: Its Potency is “inactive”.

Question: What about the Potency [7] of the same compound?
Answer: The Potency was “inactive”.

Question: What about the Potency [8] of the same compound?
Answer: The Potency was “inactive”.

Question: And the outcome [9]?
Answer: Its outcome is “inactive”.

Question: And the Potency [10]?
Answer: Its Potency is “inactive”.

Question: And the Potency [11]?
Answer: Its Potency is “inactive”.

Question: What about the Potency [12] of the same compound?
Answer: The Potency was “inactive”.

Question: What about the Potency [13] of the same compound?
Answer: The Potency was “inactive”.

Question: Which Potency [1] does the source give for CCCCCCCCCCCCCCCC(=O)OC(C)C here?
Answer: The Potency was “inactive”.

Question: And the Potency [2]?
Answer: The Potency was “inactive”.

Question: What about the Potency [3] of the same compound?
Answer: Its Potency is “inactive”.

Question: What about the Potency [4] of the same compound?
Answer: The Potency was “inactive”.

Question: And the Potency [7]?
Answer: Its Potency is “inactive”.

Question: What about the Potency [12] of the same compound?
Answer: Its Potency is “inactive”.

Question: And the Potency [13]?
Answer: The Potency was “inactive”.

Question: For Nc1ccn([C@H]2O[C@H](CO)[C@@H](O)C2(F)F)c(=O)n1, which Potency [14] is on record?
Answer: The Potency was “inactive”.

Question: And the Potency [8]?
Answer: Its Potency is “inactive”.

Question: What about the outcome [9] of the same compound?
Answer: The outcome was “inactive”.

Question: And the Potency [10]?
Answer: Its Potency is “inactive”.

Question: Which Potency [14] does the source give for O=C1NC(O)=NC1(c1ccccc1)c1ccccc1 here?
Answer: The Potency was “inactive”.

Question: And the Potency [8]?
Answer: The Potency was “inactive”.

Question: And the Potency [10]?
Answer: Its Potency is “inactive”.

Question: Which results are given for Cn1c(=O)c(-c2c(Cl)cccc2Cl)cc2cnc(Nc3ccc(N4CCOCC4)cc3)nc21?
Answer: Potency [14]: inactive; Potency [8]: inactive; outcome [9]: inactive

Question: With COc1ccc(/C=C2\COc3ccc(C)cc3C2=O)cc1O as the compound, how does the Potency [14] read?
Answer: The Potency was “inactive”.

Question: What about the Potency [8] of the same compound?
Answer: The Potency was “inactive”.

Question: And the Potency [10]?
Answer: Its Potency is “inactive”.

Question: Which Potency [14] does the source give for CC(C)(C)c1nnc(NS(=O)(=O)c2ccc(N)cc2)s1 here?
Answer: Its Potency is “inactive”.

Question: What about the Potency [7] of the same compound?
Answer: Its Potency is “inactive”.

Question: What about the Potency [12] of the same compound?
Answer: Its Potency is “inactive”.

Question: What about the Potency [13] of the same compound?
Answer: The Potency was “inactive”.

Question: With COCCOc1cc2ncnc(Cl)c2cc1OCCOC as the compound, how does the Potency [14] read?
Answer: Its Potency is “inactive”.

Question: And the Potency [8]?
Answer: The Potency was “inactive”.

Question: And the outcome [9]?
Answer: Its outcome is “inactive”.

Question: What about the Potency [10] of the same compound?
Answer: Its Potency is “inactive”.

Question: For C=CC(N)CCC(=O)O (stereo not drawn), which Potency [1] is on record?
Answer: Its Potency is “inactive”.

Question: And the Potency [2]?
Answer: The Potency was “inactive”.

Question: What about the Potency [3] of the same compound?
Answer: Its Potency is “inactive”.

Question: And the Potency [4]?
Answer: Its Potency is “inactive”.

Question: What about the Potency [15] of the same compound?
Answer: The Potency was “inactive”.

Question: And the Potency [6]?
Answer: Its Potency is “inactive”.

Question: What about the Potency [7] of the same compound?
Answer: The Potency was “inactive”.

Question: And the Potency [8]?
Answer: Its Potency is “inactive”.

Question: What about the outcome [9] of the same compound?
Answer: The outcome was “inactive”.

Question: And the Potency [10]?
Answer: The Potency was “inactive”.

Question: And the Potency [11]?
Answer: The Potency was “inactive”.

Question: With O=C(Nc1ccncc1)c1cc([N+](=O)[O-])ccc1Cl as the compound, how does the Potency [14] read?
Answer: Its Potency is “inactive”.

Question: What about the Potency [7] of the same compound?
Answer: The Potency was “inactive”.

Question: What about the Potency [8] of the same compound?
Answer: The Potency was “inactive”.

Question: And the Potency [10]?
Answer: Its Potency is “inactive”.

Question: With O=c1cc(-c2ccccc2)oc2ccccc12 as the compound, how does the Potency [14] read?
Answer: Its Potency is 35.5 µM (active).

Question: And the Potency [7]?
Answer: The Potency was “inactive”.

Question: What about the Potency [13] of the same compound?
Answer: The Potency was “inactive”.

Question: Which Potency [14] does the source give for O=c1cc(-c2ccccc2)oc2c(O)c(O)ccc12 here?
Answer: The Potency was “inactive”.

Question: What about the Potency [7] of the same compound?
Answer: The Potency was “inactive”.

Question: And the Potency [10]?
Answer: The Potency was “inactive”.

Question: Which results are given for N[C@H](CCCP(=O)(O)O)C(=O)O?
Answer: Potency [14]: inactive; Potency [7]: inactive; Potency [8]: inactive; Potency [10]: inactive

Question: With CC(C(=O)O)c1ccc(C(=O)c2ccccc2)s1 (stereo not drawn) as the compound, how does the Potency [1] read?
Answer: Its Potency is 14.1 µM (active).

Question: What about the Potency [2] of the same compound?
Answer: Its Potency is “inactive”.

Question: And the Potency [3]?
Answer: The Potency was “inactive”.

Question: What about the Potency [4] of the same compound?
Answer: Its Potency is “inactive”.

Question: What about the Potency [7] of the same compound?
Answer: Its Potency is “inactive”.

Question: What about the Potency [12] of the same compound?
Answer: The Potency was “inactive”.

Question: And the Potency [13]?
Answer: Its Potency is “inactive”.

Source: PubChem BioAssay (NCATS)
